The list is not random: actives were taken first. Their share in the collection is about 2.4%.
D2 ag-1 = activates the human D2 dopamine receptor; HEK293 T-REx D2 cells, calcium flux agonist mode; activation, % at 2 µM; actives 0.53% (n = 340,000); P14416;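 active means activation over 3 SD above normal in the single-dose calcium agonist read, cut at about 30% in these data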; further: 0% is about no effect
Target sequence (P14416 whole entry, looked up): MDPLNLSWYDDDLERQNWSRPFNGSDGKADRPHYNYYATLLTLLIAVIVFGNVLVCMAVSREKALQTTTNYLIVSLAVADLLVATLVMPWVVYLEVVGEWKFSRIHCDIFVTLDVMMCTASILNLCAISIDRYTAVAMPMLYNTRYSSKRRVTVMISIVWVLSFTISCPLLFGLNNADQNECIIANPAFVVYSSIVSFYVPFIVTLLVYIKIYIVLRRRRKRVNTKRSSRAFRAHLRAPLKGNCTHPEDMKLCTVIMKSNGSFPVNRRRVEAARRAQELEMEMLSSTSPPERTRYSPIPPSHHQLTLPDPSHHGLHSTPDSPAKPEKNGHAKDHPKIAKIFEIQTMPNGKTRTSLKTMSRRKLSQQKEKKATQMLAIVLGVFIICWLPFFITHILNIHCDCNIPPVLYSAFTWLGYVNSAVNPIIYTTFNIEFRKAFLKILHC
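Agonism is scored from calcium flux in a force-coupled, inducible HEK293 cell line expressing D2, read kinetically for 180 s after compound addition against dopamine controls.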
D2 PAM-1 = D2 dopamine receptor (human) potentiation; P14416; HEK293 T-REx D2, calcium flux, EC20 dopamine potentiation; potentiation, % at 10 µM; actives 0.34% (n = 340,000); AID 485347;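 active means potentiation over 3 SD above the plate norm, cut at about 30% in these data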; further: 0% is about no effect
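Potentiation of an EC20 dopamine calcium response measured kinetically over 180 s, after a preceding 180 s compound-only read flagging agonists. Cells: inducible Hek293 Trex D2 line, 4000/well, cultured overnight at 30 C before dye loading.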
D2 antag = antagonizes the human D2 dopamine receptor. HEK293 TREx D2 cells, calcium flux, dopamine EC80. inhibition, % at 10 µM. actives 2% (n = 340,000); in the data active means inhibition above about 30%; inactive means below that, where a call was filed; further: 0% is about no effect
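Tetracycline-induced HEK293 T-REx cells expressing D2 force-coupled to calcium signalling were dye-loaded, exposed to compound for 180 s, then challenged with an EC80 of dopamine; calcium flux was followed kinetically for a further 180 s.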
D2 ag-2 = human D2 receptor agonism in beta-arrestin assay; activation, % (test concentration not listed); actives 0.084% (n = 360,000); DiscoveRx PathHunter D2 beta-arrestin, luminescence, 90 min; 100% = 57 uM dopamine signal; in the data active means activation above about 40%; inconclusive means between about 15% and that limit
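Agonist mode: compounds alone added to overnight-plated D2 PathHunter cells for 90 min at 37 C, with 57 uM final dopamine (EC100) defining full response. Beta-arrestin recruitment detected by chemiluminescent reagent, read after 1 h at ambient temperature.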
D2 PAM-2 = positive allosteric modulators of human D2 dopamine receptor; P14416; DiscoveRx D2 beta-arrestin cells, luminescence, 90 min; 100% = 57 uM dopamine signal; potentiation, % (concentration not given with the values); actives 0.23% (n = 360,000); AID 624464; in the data active means potentiation above about 50%; inconclusive means mostly about 30% to 49%
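D2 cells co-treated with compound plus 50 nM dopamine (EC20) for 90 min at 37 deg C to detect potentiation. Beta-arrestin recruitment was read as enzyme-fragment luminescence after 1 h at ambient temperature. Full response was set by 57 uM dopamine.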
The depositor's hits bear a star; ? = inconclusive; · = no result given; ! = not confirmed by another sample.

SMILES | D2 ag-1 | D2 PAM-1 | D2 antag | D2 ag-2 | D2 PAM-2
CCOCCC(=O)Nc1ncc(S(=O)(=O)c2ccc([N+](=O)[O-])cc2)s1 | · | · | · | ? | -2.0
Cc1ccc2nc(NC(=O)C3CCN(S(=O)(=O)c4cc([N+](=O)[O-])ccc4Cl)CC3)sc2c1 | 2.3 | 12.8 | -4.3 | ? | 58.8*
COc1cc(/C=N\NC(=O)c2ccc(C)nc2)ccc1OC(=O)c1ccc2c(c1)OCO2 | -0.8 | · | -19.3 | -5.8 | -5.1
COc1ccc(OC)c(CN2CCN(C(=O)c3ccc(F)cc3)CC2)c1 | 0.6 | 4.2 | 41.2* | -4.2 | -26.7
CCCCNC(=O)c1ccc2c(c1)N(C)C(=O)c1ccccc1S2 | -0.8 | -8.7 | -27.0 | 1.4 | -13.3
Cc1cccc(NC(=S)NC2CC3CCCC(C2)N3Cc2cccs2)c1C (centres undefined) | 0.5 | -22.1 | 68.6* | -1.2 | -24.2
O=C(NC1CCCC1)c1sc(=S)n2c1[nH]c(=O)c1ccccc12 | 4.4 | -3.3 | 8.8 | -1.4 | -13.9
O=C(NC1CC(=O)N(c2cccc(F)c2)C1)c1ccc(S(=O)(=O)N2CCCC2)cc1 (centres undefined) | 0.8 | 1.8 | · | · | ·
COc1cc(NS(=O)(=O)c2ccc(NC(=O)c3ccc(Cl)cc3Cl)cc2)nc(OC)n1 | · | 2.9 | · | · | ·
O=C(NCCCc1nc2ccccc2n1Cc1cccc(Cl)c1)c1ccco1 | 0.7 | -10.4 | · | · | ·
COc1ccc(OC)c(/C=C/C(=O)N(C)CC(=O)Nc2ccc(N3CCOCC3)cc2)c1 | 0.7 | -7.5 | 40.4* | 1.3 | -26.8
CCN(CC)CCNC(=S)Nc1ccc2nc3n(c(=O)c2c1)CCCCC3 | 1.3 | -5.4 | -13.4 | -2.7 | -4.2
CC(C)(C)c1ccc(C(=O)O/N=C(\N)c2ccccc2)cc1 | 1.1 | -4.2 | 26.9 | 40.1* | 19.0
CCC(=O)N1CCc2cc(CNS(=O)(=O)c3ccc(CC(C)C)cc3)ccc21 | 0.4 | 8.6 | · | · | ·
N/C(=N\OC(=O)N1c2ccccc2Sc2ccccc21)c1ccccc1 | -1.5 | 2.2 | -1.7 | 4.9 | 4.5
Cc1ccccc1C(=O)NNC(=S)NC(=O)c1ccc(Cl)cc1Cl | 46.3* | -14.7 | 30.9* | -3.4 | -12.3
O=C(CCNS(=O)(=O)c1cccc2nonc12)NC1CCCCC1 | -0.2 | -4.9 | 30.5* | -0.7 | -6.5
COc1ccc(Cl)cc1NC(=O)c1c(NCc2cccs2)sc2c1CCCC2 | · | 9.7 | · | · | ·
COC(=O)c1c(CSc2ccc(Cl)cc2)noc1C(=O)NCc1ccco1 | -0.3 | -20.1 | 37.6* | 2.8 | -12.4
O=C(N/C=N/OCc1ccc(Cl)cc1Cl)NOCc1c(Cl)cccc1Cl | 0.3 | -5.6 | 30.7* | -5.4 | -3.6
CN(CC(=O)Nc1ccccc1C(F)(F)F)C(=O)c1ccccc1Sc1ccccc1C#N | -0.3 | 4.8 | -6.6 | 2.6 | -2.6
COc1ccc(/C=N/NC(=O)c2ccncc2)c(OC)c1 | -0.8 | 5.8 | -8.7 | -2.8 | -1.7
CN(C)c1ccc(C(CNC(=O)c2ccccc2F)N2CCc3ccccc32)cc1 (centres undefined) | -2.5 | -1.3 | · | · | ·
COc1ccc(C(CNC(=O)c2oc3ccccc3c2C)N2CCCC2)cc1 (centres undefined) | 0.8 | -28.0 | 76.0* | -4.1 | -35.4
COc1ccc(/C=C/c2c(-c3ccc(OC)cc3)oc3ccccc23)cc1 | 0.9 | -2.4 | 7.9 | -1.7 | -6.2
SMILES | D2 ag-1 | D2 PAM-1 | D2 antag | D2 ag-2 | D2 PAM-2
Cc1ccc(/C(N)=N/OC(=O)c2ccc3c(c2)OCO3)cc1 | -0.3 | 0.0 | 0.1 | 5.6 | 26.5
O=C(CCC(=O)N1CC2CCCN2c2ccccc21)NCc1ccc(Cl)cc1 (centres undefined) | -0.1 | -5.1 | · | · | ·
COC(=O)Nc1nc2c(C)cccc2s1 | 0.3 | -6.2 | 37.9* | -2.2 | -13.6
Cc1ccc(-n2ncc3c(Nc4cccc(C(F)(F)F)c4)ncnc32)cc1C | -0.2 | -2.8 | · | · | ·
COc1ccccc1NS(=O)(=O)c1cc(C(=O)NCC(c2ccco2)N2CCCCC2)ccc1C (centres undefined) | · | · | · | -1.0 | -38.7
Cc1cccc(Cn2nc(C)n3c(cc4cc(C)ccc43)c2=O)c1 | · | -9.7 | · | · | ·
O=C(Cn1c(=O)c(CNc2ccccc2)cc2cc3c(cc21)OCCO3)Nc1ccccc1Cl | 1.0 | -5.7 | · | · | ·
Cc1ccc(C(=O)NC2CCCC2)cc1S(=O)(=O)N1CCCCC1 | -1.0 | -1.9 | 31.8* | 5.9 | -12.8
Cc1ccc(CNC(=O)c2cc(-c3ccccc3C)nn2CC2CC(c3cccnc3)=NO2)cc1 (centres undefined) | · | · | · | 3.6 | -99.8
COC(=O)c1cc(S(=O)(=O)N2CCC(c3ccccc3)C2)c[nH]1 (centres undefined) | 0.3 | -25.0 | 12.5 | 1.0 | -6.9
Brc1ccc(Nc2c3c(nc4nncn24)CCC3)cc1 | -0.6 | 0.0 | · | · | ·
CCOc1cc(C)nc(N2CCN(C3CCCCC3)CC2)n1 | 0.6 | 7.1 | 40.1* | -1.1 | -18.4
COC(=O)c1ccc(CNC(=O)c2ccc(S(=O)(=O)N(C)c3ccccc3OC)cc2)cc1 | 0.5 | -20.8 | 48.6* | 9.6 | 0.0
Cc1ccc(NC(=S)NC2CC3CCCC(C2)N3Cc2cccs2)cc1 (centres undefined) | 0.9 | -23.1 | 71.9* | -3.0 | -38.3
O=Cc1ccc(OCC(=O)NCC2CCCO2)cc1 (centres undefined) | -0.2 | -10.3 | 30.1* | -5.5 | -7.5
Cc1ccc(S(=O)(=O)n2ccc3cccnc32)cc1 | 0.6 | -2.6 | 37.3* | -0.8 | -8.1
C=CCn1c(SCC(C)=O)nc2scc(-c3ccc(C)o3)c2c1=O | -2.5 | 23.2 | -6.2 | 0.8 | -7.9
COCCN1C=C(C(=O)OC)C(c2cc(Br)c(OC)c(OC)c2)C(C(=O)OC)=C1 | -0.5 | 33.5* | -2.7 | -1.0 | -13.6
CCC1CN(C(=O)N2CCC(C(=O)NCCC3=CCCCC3)CC2)c2cc(C)ccc2O1 (centres undefined) | 0.3 | 1.5 | · | · | ·
CCCn1c(SCC(=O)N2CCN(C(=O)c3ccco3)CC2)nc2ccccc2c1=O | 0.9 | -2.1 | 30.8* | -2.4 | 5.0
CCOC(=O)C1(CCOc2ccccc2)CCN(Cc2ccncc2)CC1 | -0.6 | -15.4 | -3.5 | -6.9 | -3.1
Cc1cccc(NS(=O)(=O)c2cc3c(cc2C)n(C)c(=O)c(=O)n3C)c1 | 36.2* | -11.3 | 25.9 | 2.7 | 0.4
CCCCCOc1ccc(Br)cc1/C(C)=N/NC1=NCCN1 | -0.3 | -11.1 | 17.5 | -4.7 | -15.7
CCOc1ccccc1N1CCN(C(=O)NCc2ccc(C)cc2)CC1 | -1.8 | 32.1* | 30.3* | -5.2 | -18.1
CCN(CC)CCNC(=O)c1ccc(Sc2ccc(Cl)cc2)c(NC(C)=O)c1 | -0.1 | -30.8 | 36.0* | -6.0 | -18.1
CCCCCn1cnc2c(=S)nc(N)[nH]c21 | 1.7 | 8.3 | 48.6* | 2.3 | -6.0
CCO[C@H]1OC(C(=O)O)=C[C@@H](c2csc3ccccc23)[C@@H]1CCCO | -0.2 | 10.8 | 31.6* | -0.2 | -2.7
CN(C)c1ccc(CNn2cnnc2SCc2ccc(F)cc2)cc1 | -1.3 | 37.6* | -3.0 | 1.4 | -2.2
